Data from the supplement of paper PMC8728848.
The sample as a whole holds a higher share of the strongest signals than the screen did.

Columns and labels:
Assay in all cases: glycan array binding signal (z-score within array); higher = stronger binding
Conditions in all cases: glycan notation: IUPAC condensed, linker removed
[1] = biological target: Fuc(a1-2)Gal(b1-3)GalNAc
Method in brief: (§1)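 Glycan array binding is given as a within-array Z-score, which can be read as non-binding when negative. The arrays, 3228 of them, came from the Consortium for Functional Glycomics database and were retained only where the protein sequence was available. Z-scores were averaged across arrays of the same protein sequence at different concentrations or buffers and across linkers.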

[2] = biological target: Fuc(a1-2)Gal(b1-3)GalNAc(a1-3)[Fuc(a1-2)]Gal(b1-4)GlcNAc
Method in brief: as §1

[3] = biological target: Fuc(a1-2)Gal(b1-3)GalNAc(b1-3)Gal(a1-4)Gal(b1-4)Glc
Method in brief: as §1

[4] = biological target: Fuc(a1-2)Gal(b1-3)GlcNAc(b1-2)Man(a1-3)[Fuc(a1-2)Gal(b1-3)GlcNAc(b1-2)Man(a1-6)]Man(b1-4)GlcNAc(b1-4)GlcNAc
Method in brief: as §1

[5] = biological target: Fuc(a1-2)Gal(b1-3)GlcNAc(b1-3)Gal(b1-4)Glc
Method in brief: as §1

[6] = biological target: Fuc(a1-2)Gal(b1-3)GlcNAc(b1-3)GalNAc
Method in brief: as §1

[7] = biological target: Fuc(a1-2)Gal(b1-3)[Fuc(a1-4)]GlcNAc(b1-2)Man(a1-3)[Fuc(a1-2)Gal(b1-3)[Fuc(a1-4)]GlcNAc(b1-2)Man(a1-3)]Man(b1-4)GlcNAc(b1-4)GlcNAc
Method in brief: as §1

[8] = biological target: Fuc(a1-2)Gal(b1-4)[Fuc(a1-3)]GlcNAc(b1-2)[Fuc(a1-2)Gal(b1-4)[Fuc(a1-3)]GlcNAc(b1-4)]Man(a1-3)[Fuc(a1-2)Gal(b1-4)[Fuc(a1-3)]GlcNAc(b1-2)Man(a1-6)]Man(b1-4)GlcNAc(b1-4)GlcNAc
Method in brief: as §1

[9] = biological target: Fuc(a1-2)Gal6S(b1-4)Glc
Method in brief: as §1

[10] = biological target: Fuc(a1-2)Gal6S(b1-4)Glc6S
Method in brief: as §1

[11] = biological target: Fuc(a1-2)[Gal(a1-3)]Gal(b1-3)GalNAc(b1-3)Gal(a1-4)Gal(b1-4)Glc
Method in brief: as §1

[12] = biological target: Fuc(a1-2)[Gal(a1-3)]Gal(b1-4)GlcNAc(b1-2)Man(a1-3)[Fuc(a1-2)[Gal(a1-3)]Gal(b1-4)GlcNAc(b1-2)Man(a1-6)]Man(b1-4)GlcNAc(b1-4)GlcNAc
Method in brief: as §1

[13] = biological target: Fuc(a1-2)[GalNAc(a1-3)]Gal(b1-3)GlcNAc(b1-6)GalNAc
Method in brief: as §1

[14] = biological target: Fuc(a1-2)[GalNAc(a1-3)]Gal(b1-4)GlcNAc(b1-3)Gal(b1-4)GlcNAc
Method in brief: as §1

[15] = biological target: Fuc(a1-2)[GalNAc(a1-3)]Gal(b1-4)GlcNAc(b1-3)Gal(b1-4)GlcNAc(b1-3)Gal(b1-4)GlcNAc
Method in brief: as §1

[16] = biological target: Fuc(a1-2)[GalNAc(a1-3)]Gal(b1-4)GlcNAc(b1-6)GalNAc
Method in brief: as §1

[17] = biological target: Fuc(a1-2)[GalNAc(a1-3)]Gal(b1-4)[Fuc(a1-3)]GlcNAc
Method in brief: as §1

[18] = biological target: Fuc(a1-3)GlcNAc
Method in brief: as §1

[19] = biological target: Gal(a1-3)Gal(b1-3)GlcNAc
Method in brief: as §1

[20] = biological target: Gal(a1-3)Gal(b1-3)GlcNAc(b1-6)GalNAc
Method in brief: as §1

[21] = biological target: Gal(a1-3)Gal(b1-4)GlcNAc
Method in brief: as §1

[22] = biological target: Gal(b1-2)Gal
Method in brief: as §1

[23] = biological target: Gal(b1-3)GalNAc(a1-3)[Fuc(a1-2)]Gal(b1-4)GlcNAc
Method in brief: as §1

[24] = biological target: Gal(b1-3)GlcNAc(b1-3)Gal(b1-4)GlcNAc
Method in brief: as §1

[25] = biological target: Gal(b1-3)GlcNAc(b1-6)GalNAc
Method in brief: as §1

[26] = biological target: Gal(b1-3)GlcNAc6S
Method in brief: as §1

[27] = biological target: Gal(b1-3)[Fuc(a1-4)]GlcNAc(b1-2)Man
Method in brief: as §1

[28] = biological target: Gal(b1-3)[Fuc(a1-4)]GlcNAc(b1-2)Man(a1-3)[Gal(b1-3)[Fuc(a1-4)]GlcNAc(b1-2)Man(a1-6)]Man(b1-4)GlcNAc(b1-4)[Fuc(a1-6)]GlcNAc
Method in brief: as §1

[29] = biological target: Gal(b1-3)[GlcNAc(b1-6)]GalNAc
Method in brief: as §1

[30] = biological target: Gal(b1-4)GlcNAc(b1-2)[Gal(b1-4)GlcNAc(b1-6)]Man(a1-6)[Gal(b1-4)GlcNAc(b1-2)Man(a1-3)]Man(b1-4)GlcNAc(b1-4)[Fuc(a1-6)]GlcNAc
Method in brief: as §1

B1: Clec12b (Mus musculus), Q149M0 (protein)
chain: MSDEVTYATLMLQDSARVRGNQDGNNLRKEGHPAQSSLWRGAALSLMTLCLVLVTGLVTLATMFLQVSNDINSDSEKLSQLQKSIHPQQDNLSESLNSSRKSLTEESLQSQISALLERQEQMATKLCKEFLIHASDHKCNPCPKTWQWYGNSCYYFSINEEKSWSDSRKDCIDKNATLVKIDSTEERDLLQSQLSLTFSFFWLGLSWNSSGRNWLWEDGSFPPPTLFSDKELASFNGSRDCAYFERGNIYASRCSAEIPWICEKTASLVKTEDLD
glycan array binding signal (z-score) [1]: -0.451 | glycan array binding signal (z-score) [2]: 0.211 | glycan array binding signal (z-score) [3]: -0.395 | glycan array binding signal (z-score) [4]: 2.66 | glycan array binding signal (z-score) [5]: 3.25 | glycan array binding signal (z-score) [6]: -0.484 | glycan array binding signal (z-score) [7]: 2.58 | glycan array binding signal (z-score) [8]: 2.82 | glycan array binding signal (z-score) [9]: 0.808 | glycan array binding signal (z-score) [10]: -0.568 | glycan array binding signal (z-score) [11]: -0.052 | glycan array binding signal (z-score) [12]: 0.853 | glycan array binding signal (z-score) [13]: 4.57 | glycan array binding signal (z-score) [14]: -0.749 | glycan array binding signal (z-score) [15]: -0.115 | glycan array binding signal (z-score) [16]: 0.308 | glycan array binding signal (z-score) [17]: -0.288 | glycan array binding signal (z-score) [18]: -0.323 | glycan array binding signal (z-score) [19]: 5.35 | glycan array binding signal (z-score) [20]: -0.324 | glycan array binding signal (z-score) [21]: 0.53 | glycan array binding signal (z-score) [22]: 2.74 | glycan array binding signal (z-score) [23]: -0.587 | glycan array binding signal (z-score) [24]: -0.41 | glycan array binding signal (z-score) [25]: -0.588 | glycan array binding signal (z-score) [26]: 0.486 | glycan array binding signal (z-score) [27]: 0.927 | glycan array binding signal (z-score) [28]: 3.71 | glycan array binding signal (z-score) [29]: -0.137 | glycan array binding signal (z-score) [30]: 0.226
